Inconclusive results are not listed. The source made the active and inactive calls. Calls follow the shape of the dose curve; as a rule, active = well fitted inhibition curve with a large enough effect; inconclusive = small, poorly fitted or top-dose-only effect; inactive = flat fitted curve, though single readings scatter.
Molecular target: Voltage-gated inwardly rectifying potassium channel KCNH2 (Homo sapiens) (UniProt Q12809)
Test: qHTS Assay for Small Molecule Inhibitors of the Human hERG Channel Activity (AID 588834);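 also: lower thallium flux fluorescence means stronger hERG block; nearly all actives have a fitted effect of over 50% in size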; as to activity change, negative = inhibition: top concentration of the series differs between compounds
Settings: U2OS BacMam hERG, FluxOR thallium flux fluorescence; series mostly up to 92.2 µM; activity change, negative = inhibition: at the top concentration
Outline: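 Step 1: BacMam hERG transduction of U2OS, 4 hrs RT. Step 2: overnight 37 °C, plate 2000 cells/well, 4 hr. Step 3: FluxOR load, compound 10 min, stimulate, read fluorescence.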
% is scaled to controls: 0 for no effect and ±100 for the full control effect; potency is read from the fitted curve at half-maximal effect.

Voltage-gated inwardly rectifying potassium channel KCNH2 (Homo sapiens), sequence (Q12809 whole entry, looked up): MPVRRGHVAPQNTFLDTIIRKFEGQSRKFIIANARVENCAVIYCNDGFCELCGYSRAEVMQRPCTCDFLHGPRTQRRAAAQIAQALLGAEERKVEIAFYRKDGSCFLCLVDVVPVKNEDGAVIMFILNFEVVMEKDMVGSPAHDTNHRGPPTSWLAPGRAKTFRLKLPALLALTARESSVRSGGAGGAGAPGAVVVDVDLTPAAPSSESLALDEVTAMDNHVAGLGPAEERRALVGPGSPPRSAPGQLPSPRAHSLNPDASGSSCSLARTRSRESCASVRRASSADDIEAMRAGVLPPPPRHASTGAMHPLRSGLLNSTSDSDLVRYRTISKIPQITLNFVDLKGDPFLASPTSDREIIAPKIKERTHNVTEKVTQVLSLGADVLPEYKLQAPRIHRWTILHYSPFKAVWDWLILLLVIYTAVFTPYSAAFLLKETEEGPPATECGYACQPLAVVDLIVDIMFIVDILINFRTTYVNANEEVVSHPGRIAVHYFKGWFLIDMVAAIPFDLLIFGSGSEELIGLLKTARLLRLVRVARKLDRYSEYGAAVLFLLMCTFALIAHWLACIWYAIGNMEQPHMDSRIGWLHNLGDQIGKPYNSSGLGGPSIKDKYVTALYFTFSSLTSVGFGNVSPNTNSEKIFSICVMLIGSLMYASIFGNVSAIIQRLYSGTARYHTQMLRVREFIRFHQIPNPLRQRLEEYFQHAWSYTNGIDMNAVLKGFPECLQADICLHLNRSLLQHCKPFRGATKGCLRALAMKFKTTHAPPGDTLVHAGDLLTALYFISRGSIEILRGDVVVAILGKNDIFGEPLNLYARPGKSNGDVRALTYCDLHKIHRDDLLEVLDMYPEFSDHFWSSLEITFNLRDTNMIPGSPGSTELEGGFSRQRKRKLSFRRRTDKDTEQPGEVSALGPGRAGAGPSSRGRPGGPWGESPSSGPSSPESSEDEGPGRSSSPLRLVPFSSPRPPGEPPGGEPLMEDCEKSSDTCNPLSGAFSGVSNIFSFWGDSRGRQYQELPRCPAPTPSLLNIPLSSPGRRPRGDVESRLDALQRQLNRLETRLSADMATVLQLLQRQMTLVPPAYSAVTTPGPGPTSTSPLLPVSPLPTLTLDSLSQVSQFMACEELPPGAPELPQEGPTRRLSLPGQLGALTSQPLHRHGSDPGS

Row | SMILES | activity change, negative = inhibition | Potency
1 | CCC/C=N/O | -11.7% (inactive) | –
2 | Nc1cccc2ccccc12 | 3.49% (inactive) | –
3 | CN(C)N=O | 17.7% (inactive) | –
4 | COc1c(C(C)(C)C)cc([N+](=O)[O-])c(C)c1[N+](=O)[O-] | – | 31.6 µM (active)
5 | C=C(Cl)CCl | 7.7% (inactive) | –
6 | CC(C)(Cl)[N+](=O)[O-] | 2.78% (inactive) | –
7 | Cl/C=C/Cl | -7.42% (inactive) | –
8 | CCCCOCC1CO1 (configuration not stated) | 8.56% (inactive) | –
9 | O=C(O)c1cccc(Cl)c1 | 9.41% (inactive) | –
10 | C1CC2OC2CC1C1CO1 (configuration not stated) | 7.74% (inactive) | –
11 | Brc1cccc(-c2ccccc2)c1 | – | 35.5 µM (active)
12 | Oc1c(Cl)cccc1Cl | 4.61% (inactive) | –
13 | ClCCOCCCl | 5.08% (inactive) | –
14 | CCNCC | 5.46% (inactive) | –
15 | CC(C)C#N | 1.13% (inactive) | –
16 | Cl/C=C\Cl | -7.76% (inactive) | –

Row | SMILES | activity change, negative = inhibition | Potency
17 | c1ccc2c(c1)CCNC2 | 6.47% (inactive) | –
18 | O=[N+]([O-])c1ccc(Cl)c(Cl)c1Cl | 19.7% (inactive) | –
19 | N#CCCC#N | 14.5% (inactive) | –
20 | Cc1ccccc1[N+](=O)[O-] | -0.13% (inactive) | –
21 | OCCBr | 7.4% (inactive) | –
22 | C=CC(=O)OCCN(C)C | 5.44% (inactive) | –
23 | CC(C)(C)C(O)(CCc1ccc(Cl)cc1)Cn1cncn1 (configuration not stated) | – | 20 µM (active)
24 | N#CCCCCC#N | 1.29% (inactive) | –
25 | CCCCCC[N+](=O)[O-] | -2.03% (inactive) | –
26 | OCC(Cl)CCl (configuration not stated) | 7.46% (inactive) | –
27 | COc1ccc(C=O)cc1 | 12.6% (inactive) | –
28 | Nc1ccc(Cl)c(Cl)c1 | 2.04% (inactive) | –
29 | CC(=O)[O-].CC(=O)[O-].CC(=O)[O-].[Cr+3] | 3.12% (inactive) | –
30 | CC(=O)CCC(C)=O | -1.28% (inactive) | –
31 | C=CC(=O)OCC(CC)CCCC (configuration not stated) | -11.6% (inactive) | –
32 | CC(C#N)CCC#N (configuration not stated) | -0.177% (inactive) | –
